Assay outcomes (PubChem)
Autofluor counter = compound fluorescence in toxin protease inhibitor counterscreen; compound autofluorescence counterscreen, microsphere flow cytometry; stronger effect = higher value; fluorescence intensity (test concentration not listed); 360,000 compounds, 3.1% hits; in the data active means fluorescence intensity above about 16000; inconclusive means no clear call, values can overlap the other calls
CCHFV vOTU inh = blocks the CCHF virus ovarian tumor domain protease. 370,000 compounds, 0.55% hits. AID 651958. CCHFV vOTU protease, Pep-AMC fluorescence. inhibition, % at 11.5 µM; in the data active means inhibition above about 30%; further: 0% = vehicle wells with enzyme and 100% = no enzyme wells
Anthrax LF prot = inhibitors of Bacillus anthracis lethal factor protease. P15917. multiplex microsphere protease cleavage assay, LF. inhibition, % at 10 µM. 360,000 compounds, 0.12% hits. AID 588501; further: plate controls were buffer without enzyme for full effect and enzyme alone for no effect
Target sequence (P15917 whole entry, looked up): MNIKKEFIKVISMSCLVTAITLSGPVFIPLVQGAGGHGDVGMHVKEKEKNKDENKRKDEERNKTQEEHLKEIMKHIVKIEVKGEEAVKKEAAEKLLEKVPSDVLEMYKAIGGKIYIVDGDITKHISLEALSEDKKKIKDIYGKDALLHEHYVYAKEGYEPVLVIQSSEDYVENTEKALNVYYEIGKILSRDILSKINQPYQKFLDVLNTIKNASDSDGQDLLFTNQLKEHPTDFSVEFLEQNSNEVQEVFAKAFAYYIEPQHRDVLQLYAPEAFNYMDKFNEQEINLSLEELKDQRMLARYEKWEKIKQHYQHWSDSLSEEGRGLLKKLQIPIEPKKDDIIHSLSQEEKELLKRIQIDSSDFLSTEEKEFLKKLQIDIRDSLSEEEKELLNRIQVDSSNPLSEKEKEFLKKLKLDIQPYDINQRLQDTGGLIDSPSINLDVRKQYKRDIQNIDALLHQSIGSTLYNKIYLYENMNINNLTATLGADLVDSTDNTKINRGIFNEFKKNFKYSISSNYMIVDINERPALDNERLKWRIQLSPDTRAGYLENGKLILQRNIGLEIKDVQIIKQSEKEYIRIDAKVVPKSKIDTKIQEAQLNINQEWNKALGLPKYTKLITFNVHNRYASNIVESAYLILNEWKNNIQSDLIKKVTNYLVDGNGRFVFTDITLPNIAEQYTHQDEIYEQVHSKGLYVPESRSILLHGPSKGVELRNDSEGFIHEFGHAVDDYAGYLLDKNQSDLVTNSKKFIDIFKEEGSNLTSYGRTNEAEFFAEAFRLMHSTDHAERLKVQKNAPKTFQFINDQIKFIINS
BoNT F protease = inhibitors of Botulinum neurotoxin F light chain protease; Multiplex microsphere protease cleavage assay, flow cytometry; inhibition, % at 10 µM; 360,000 compounds, 0.22% hits; AID 588497; in the data active means inhibition above about 35%, passing the limit was not always enough; inconclusive means no clear call, values can overlap the other calls; further: plate controls were buffer without enzyme for full effect and enzyme alone for no effect
BoNT-A LC inh2 = blocks Botulinum neurotoxin A light chain protease. multiplex microsphere protease substrate cleavage, flow cytometry. inhibition, % at 10 µM. 360,000 compounds, 0.17% hits; further: plate controls were buffer without enzyme for full effect and enzyme alone for no effect
3CLpro inhibitor = SARS-CoV 3CLpro protease inhibition. P0C6X7. recombinant SARS-CoV 3CLpro, quenched FRET peptide cleavage. inhibition, % at 6 µM. 290,000 compounds, 0.14% hits; in the data active means inhibition above about 12%
Active calls of the source: *; ? = inconclusive; . = no result given. Shown are actives, neighbours in structure and some others; about 3.9% of the full set was active somewhere. Unless noted, no stated cut-off is given here; in the data, active means inhibition above about 30%; inconclusive means no clear call, values can overlap the other calls; inactive means below that.

SMILES | Autofluor counter | CCHFV vOTU inh | Anthrax LF prot | BoNT F protease | BoNT-A LC inh2 | 3CLpro inhibitor
Cc1ccccc1OCCCCn1cnc2ccccc21 | 10525 | 6 | -5 | -6 | -2 | 4
O=C(O)CCCCCN1C(=O)CSC1=S | 4102 | 20 | -4 | -5 | 0 | 1
COc1ccc(OC)c(N2C(=O)C(Cl)=C(N3CCCCC3)C2=O)c1 | 21020* | -4 | 2 | 9 | 9 | 1
O=C(NC1(C(F)(F)F)C(=O)Nc2c1c(=O)[nH]c(=O)n2Cc1ccccc1)c1ccco1 (stereo unspecified) | 22776* | 3 | -2 | 1 | -1 | 3
O=C(NC1CCOC1=O)c1ccccc1 (stereo unspecified) | 3733 | -19 | 1 | 3 | 0 | .
COc1c(OC(C)=O)ccc(/C=C/c2ccc3cccc(OC)c3n2)c1[N+](=O)[O-] | 1996 | 14 | 0 | 30 | 4 | 3
CCCOc1ccc(Cn2cnc3ccccc32)cc1 | 16239* | 2 | 0 | -2 | 1 | -3
NC(=O)C1(N2CCCCC2)CCN(Cc2ccc(F)cc2)CC1 | 21961* | -7 | 1 | -2 | -5 | -1
COC(=O)[C@]12C[C@H](CC(=O)NCCCCc3ccccc3)C(=O)N(Cc3ccccc3)C1=C[C@H](C1CCCC1)O[C@@H]2C | . | 9 | . | . | . | .
CCOC(=O)c1sc(NC(=O)CSc2nnc(-c3ccc(OC)cc3)n2CCOC)nc1C | 22333* | -4 | -3 | -1 | 1 | 0
Cc1ccc(-c2noc(CCC(=O)NCc3ccco3)n2)cc1 | 19424* | -5 | -3 | -2 | 0 | 1
Cc1sc(-c2ccccn2)nc1OC(=O)c1ccc(Cl)c(Cl)c1 | 23143* | 28 | 0 | -3 | -1 | 2
Cc1ccc(C)c(NC(=O)c2ccc(CS(=O)(=O)Cc3ccccc3C)o2)c1 | . | -6 | . | . | . | .
Cc1ccc(C)n1-n1c(C)nc2scc(-c3ccccc3)c2c1=O | 21049* | 1 | -3 | -2 | -2 | 2
O=C(Nc1ccc2oc(-c3ccccc3)nc2c1)c1cc(-n2cnnc2)ccc1Cl | 4432 | 12 | -8 | -10 | 0 | -3
COC(=O)NC1CSCC1OC(=O)c1ccc(Br)cc1 (stereo unspecified) | 22183* | -3 | -3 | 2 | ? | 1
CC1CC(=O)N(Cc2ccccc2)c2ccccc2N1C=O (stereo unspecified) | 20499* | 0 | -5 | 0 | 0 | -3
COc1cccc(N2CCN(C(=O)COc3cc(=O)n(C)c4ccccc34)CC2)c1 | . | 1 | . | . | . | .
CCNc1nc(N)nc(Oc2ccc(OCCOc3ccccc3)nn2)n1 | 17908* | 12 | -4 | -12 | -5 | 2
CN(CC(=O)NCCc1ccc(S(N)(=O)=O)cc1)Cc1ccc(Cl)cc1Cl | 5650 | 15 | 3 | 4 | -1 | -1
COc1ccc(C#CCN(Cc2ccc(OC)cc2OC)C(N)=NC(=O)CCc2ccccc2)cc1 | . | 5 | . | . | . | .
CC1(C)CC(=O)C=C(Nc2ccccc2NC(=O)c2cccc(F)c2F)C1 | . | -3 | . | . | . | .
COCCNCc1ccc(C(C)C)cc1 | 2497 | 0 | 2 | -1 | 0 | 4
CC(=O)NC(Cc1ccc2c(c1)OCO2)C(=O)N1CCCN(C(C)=O)CC1 (stereo unspecified) | . | 4 | . | . | . | .
COC(=O)c1cccc(NC(=O)CSc2nc(=O)cc(N)n2-c2ccccc2)c1 | 16937* | -3 | -3 | 0 | -1 | 3
SMILES | Autofluor counter | CCHFV vOTU inh | Anthrax LF prot | BoNT F protease | BoNT-A LC inh2 | 3CLpro inhibitor
Cc1cc(=O)[nH]c(SCCCOc2ccc3c(c2)CCC3)n1 | 23738* | 9 | 3 | -1 | 0 | -1
Cc1ccc(C(=O)N(c2ccccn2)C(C)c2ccco2)cc1C (stereo unspecified) | 21171* | 1 | -3 | 4 | ? | 6
OC(c1ccccc1)(c1ccccc1)C1CCN(CCCOc2ccccn2)CC1 | . | -9 | . | . | . | .
CC(=O)Nc1nnc(-c2ccco2)o1 | 3963 | 13 | 2 | 4 | 0 | 1
O=S1(=O)N[C@H](Cc2ccccc2)COc2cccc(N3CCCCC3)c21 | . | 14 | . | . | . | .
COc1ccc(/C=C2\SC(=S)N(NS(=O)(=O)c3ccc(C)cc3)C2=O)c(OC)c1 | 3606 | 1 | 2 | -2 | -1 | 2
O=C(Nc1ccc(Br)cc1)c1ccc(F)c(S(=O)(=O)N2CCN(c3ccccn3)CC2)c1 | 4020 | -1 | -5 | 3 | 0 | -6
C=CCOc1nc2c(c(=O)n(C)c(=O)n2C)n1Cc1ccccc1Cl | 20534* | 3 | -6 | 7 | 6 | 3
Cc1[nH]n(-c2ccccc2)c(=O)c1C1(C(F)(F)F)C(=O)N(c2ccccc2)C2=C1C(=O)CC(C)(C)C2 (stereo unspecified) | 23155* | 6 | -2 | 2 | ? | -1
O=C(Nc1ccc(Cl)cc1)Nc1ccc(N2CCOCC2)cc1 | 4028 | 11 | 3 | -17 | -1 | -4
Cc1nn(CC(=O)N(C)C)c(=O)c2ccccc12 | 22253* | -8 | 1 | 1 | 1 | 1
CC1(C)CC(=O)C(C=NCCc2ccc(S(N)(=O)=O)cc2)=C(O)C1 | 23978* | 8 | -2 | -7 | -2 | -1
Cc1ccc(Nc2c(F)cccc2Cl)c(CC(=O)O)c1 | . | -2 | . | . | . | .
CCCCCNC(=O)CCCCn1c(=O)[nH]c2cc(OCC)c(OCC)cc2c1=O | 4282 | -12 | 1 | -8 | -1 | -6
Cc1cc(C(=O)NN=Cc2ccccc2C(=O)O)n[nH]1 | . | 1 | . | . | . | .
COc1ccccc1CNC(=O)c1ccccc1N(C)S(C)(=O)=O | 19853* | -7 | 0 | 2 | 2 | 3
COC(=O)[C@]12C[C@H](CC(=O)NCCCN3CCCC3=O)C(=O)N(CCc3ccc(OC)c(OC)c3)C1=C[C@H](C1CCCC1)O[C@@H]2C | . | -4 | . | . | . | .
Cc1cccc(-c2cccc3c4c([nH]c23)[C@@H]2C[C@H](N(C)C(=O)Nc3ccccc3C)[C@H]([C@H](C)O)C(=O)N2CC4)c1 | . | 1 | . | . | . | .
Cc1cc(C(F)(F)F)nn1CCCNC(=O)c1cnccn1 | 23254* | -3 | -2 | 0 | ? | -1
COC(=O)c1cn(CCOc2ccc(C)cc2)c2ccccc12 | 22793* | 8 | -3 | -3 | -2 | 2
ONC(=Nc1ccccc1)c1ccc(Cl)cc1 | 21077* | -2 | -1 | 4 | 2 | 0
O=C(CSc1n[nH]c(-c2cccs2)n1)NCc1ccc2c(c1)OCO2 | 22840* | 7 | -5 | 0 | 1 | 1
Cc1ccc(S(=O)(=O)Nc2ccccc2C(N)=O)cc1 | 17497* | -12 | -1 | -12 | -2 | 6
